Cycloheximide cs – affects cycloheximide protein synthesis inhibition readout, counter-screen; actives 12% (n = 300,000); AID 2314; max response, %; cell reporter, cycloheximide protein synthesis inhibition counterscreen; in the data active = max response mostly above about 13%, no sharp cut-off; inactive = mostly below about 14%; also: read at 38.3 µM for the half of the compounds with a filed dose
Shiga toxin inh – blocks Shiga toxin action in Vero cells. Vero cells, Shiga toxin protein synthesis inhibition reporter. inhibition, % at 38.7 µM. actives 9.2% (n = 290,000). AID 2315; in the data active = inhibition mostly above about 28%, no sharp cut-off; inactive = mostly below about 43%
FBPA Giardia inh – blocks Giardia fructose-bisphosphate aldolase activity. A8B2U2. purified Giardia FBPA. Potency, µM (top dose mostly 59.6 µM), actives largely listed as inhibitors. actives 0.71% (n = 290,000). AID 2451; also: nearly all actives have a fitted effect of over 55% in size
Target sequence (A8B2U2 whole entry, looked up): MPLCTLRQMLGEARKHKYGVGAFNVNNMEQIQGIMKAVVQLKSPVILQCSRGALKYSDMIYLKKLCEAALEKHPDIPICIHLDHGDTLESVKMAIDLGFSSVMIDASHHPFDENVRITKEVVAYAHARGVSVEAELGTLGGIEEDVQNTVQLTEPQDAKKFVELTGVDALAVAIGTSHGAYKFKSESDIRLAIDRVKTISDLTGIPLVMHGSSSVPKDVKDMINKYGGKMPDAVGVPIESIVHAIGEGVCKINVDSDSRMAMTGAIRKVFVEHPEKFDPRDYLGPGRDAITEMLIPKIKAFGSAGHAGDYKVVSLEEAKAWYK
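40 nM FBPA preincubated 10 min at RT with compound (up to 57.5 uM final), then substrate plus GAPDH/TPI/NAD/arsenate coupling and diaphorase/resazurin added. Fluorescence read after 20 min at RT, 525/598 nm.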
RE007 growth inh – less growth of the S. pombe RE007 Vpr strain; Potency, µM (top dose mostly 92.2 µM), actives largely listed as inhibitors; actives 0.21% (n = 360,000); S. pombe RE007 Vpr strain, BacTiter-Glo ATP luminescence, 24 h; active = well fitted falling curve with a large enough effect; inconclusive = small, poorly fitted or top-dose-only effect; inactive = no such curve, though single readings can be large or run the other way; also: nearly all actives have a fitted effect of over 50% in size
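Fission yeast RE007 carrying one integrated HIV-1 vpr copy, seeded at OD 0.01 in PMG+AL medium with 23 nL pinned compound. Grown 24 h at 30 degrees; viability read by BacTiter-Glo luminescence after 5 min.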
LmPK inh – inhibitors of Leishmania mexicana pyruvate kinase | Q27686 | purified LmPK, Kinase-Glo ATP luminescence, 1 h | Potency, µM (doses to about 57.5 µM), hits mostly inhibitors | actives 0.37% (n = 290,000) | AID 1721
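qHTS format; LmPK 0.1 nM; substrates PEP 0.5 mM and ADP 0.1 mM. One-hour room-temperature incubation, then coupled luciferase luminescence; 0.5 nM enzyme wells mark activation.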
TbPYK inhibitor – blocks Trypanosoma brucei pyruvate kinase. Q57TT1. TbPYK enzyme, Kinase-Glo Plus ATP luminescence, 45 min. Potency, µM (top dose mostly 76.8 µM), usual class: inhibitors. actives 0.12% (n = 410,000). AID 624173; also: nearly all actives have a fitted effect of over 50% in size
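Luminescent Kinase-Glo Plus end-point after 45 min room-temperature reaction of T. brucei pyruvate kinase started with 130 uM ADP (final). Buffer TEA 50 mM pH 7.2 with KCl, MgCl2, BSA, Tween-20; titration-based qHTS with fitted concentration-effect curves.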
A number is an active result; – = inactive; ? = inconclusive; · = not tested or not shown; [ ] = dose if it differs, or a comment. The full list was thinned out, with hits kept by preference. Unless noted, calls follow the shape of the dose curve; as a rule, active = well fitted curve in the direction sought with a large enough effect; inconclusive = small, poorly fitted or top-dose-only effect, or another doubt; inactive = no such curve, though single readings can be large; an effect the other way counts as inactive or inconclusive.

SMILES | Cycloheximide cs | Shiga toxin inh | FBPA Giardia inh | RE007 growth inh | LmPK inh | TbPYK inhibitor
CC(c1ccccn1)N(C)C(=O)c1ccc2nc(Cc3ccccc3F)oc2c1 (stereo unspecified) | 53 | 72 | · | – | – | –
O=c1cc(-c2ccccc2F)oc2ccccc12 | 28 | 59 | – | 63µM | – | –
CN(CCc1ccc(Cl)c(Cl)c1)[C@H]1CCCC[C@H]1N1CCCC1 | · | · | – | · | · | ·
COC1CCCN(C(=O)c2ccc3nc(Cc4cccc(Cl)c4)oc3c2)C1 (stereo unspecified) | – | 49.0 | · | – | – | –
O=C(N/N=C/c1ccc(O)cc1)c1cc(-c2ccc3c(c2)OCO3)n[nH]1 | – | – | – | – | – | –
Cc1cc2sc3nc(=O)n(-c4ccccc4)c(=O)n3c2cc1C | 25 | 32 | – | – | – | –
Cc1nc2cc(NC(=O)Nc3nccs3)ccc2n1C | 21.6 | 35.2 | – | – | – | –
COc1ccc(C(=O)Nn2c(SCC(=O)c3ccccc3)nc3ccccc3c2=O)cc1 | 38 | – | – | – | – | –
Cc1ccc(-n2ncc3c(SCc4ccccn4)ncnc32)c(C)c1 | 44.5 | 110.5 | – | – | – | –
CC(C)CNC(=O)COC(=O)c1c2c(nc3ccccc13)/C(=C/c1cccs1)CC2 | 24.8 | 56.2 | – | – | – | –
O=C(Nc1cccc(Br)c1)c1ccc(CN2CCc3ccccc3C2)cc1 | 17 | – | – | – | – | –
Cc1nc(-c2cccc(NC(=O)c3ccc(Cl)c(S(=O)(=O)N4CCCC4)c3)c2)cs1 | · | · | · | – | · | –
Cc1ccc(Oc2ncc(CN3CCOCC3)s2)cc1 | 24.3 | 61.3 | – | – | – | –
CC(=O)Nc1cccc(C(=O)OCCCOc2ccc(F)cc2)c1 | 32 | 58 | – | – | – | –
O=C(NC1CC2CCC1C2)c1ccc(CN2CCOCC2)cc1 (stereo unspecified) | 34 | 117 | – | – | – | –
CCOc1ccc(-n2c(N)c(C(=O)N3CCN(C)CC3)sc2=S)cc1 | – | – | – | – | – | –
CCN(CC)C(=O)c1sc(NC(=O)c2ccncc2)c(C(=O)OC)c1C | – | – | – | – | – | –
OCC[C@@H]1C[C@H](O)[C@@H](O)[C@@]2(OCCc3cc(Cl)ccc32)O1 | · | · | · | – | · | –
O=C(NCc1ccc2c(c1)OCO2)c1ccc2c(c1)N(Cc1c(F)cccc1Cl)C(=O)c1ccccc1S2 | – | – | · | · | · | –
FC(F)Oc1ccc(NC(=S)NCc2ccccc2)cc1Cl | – | – | – | – | – | –
CCO[C@H]1OC(C(=O)Nc2ccccc2)=C[C@@H](C)[C@@H]1CCCO | 11 | – | – | – | – | –
O=Cc1ccc(-c2cccs2)s1 | · | · | · | – | · | –
COc1cc(NC(=O)c2cccc(Cl)c2Cl)ccc1NC(=O)c1cc2ccccc2o1 | · | · | · | · | · | –
O=C(Nc1ccc2nc(-c3ccco3)c(-c3ccco3)nc2c1)N1CCCC1 | 30 | 62 | · | · | · | ·
CN(Cc1c(F)cccc1Cl)C(=O)c1cnc2ccccc2n1 | 12 | – | – | – | – | –
SMILES | Cycloheximide cs | Shiga toxin inh | FBPA Giardia inh | RE007 growth inh | LmPK inh | TbPYK inhibitor
COc1ccc2nc(SCC(=O)Nc3ccc4[nH]c(=O)[nH]c4c3)[nH]c2c1 | · | · | · | – | · | –
O=C(c1cc(-c2ccc3c(c2)OCO3)on1)N1CCN(c2ccccc2)CC1 | 56 | 62 | – | – | – | –
c1ccc2c(c1)oc1c(Nc3ccc(CN4CCOCC4)cc3)ncnc12 | 92 | 106 | – | – | – | –
COC(=O)C(=N/Nc1ccccc1C(=O)OC)/C(C)=N/O | – | – | – | – | – | –
O=S(=O)(c1ccc(F)cc1)N(Cc1nc(-c2ccc(Cl)cc2)no1)C1CCCCC1 | · | · | · | · | · | –
Nc1cc(C(=O)OCC(=O)N2CCCC2)ccc1Cl | 31 | 50 | – | – | – | –
C[C@@H](NC(=O)[C@@H]1CCCN1C(=O)[C@@H]1CCCN1C(=O)c1ccc(Cl)cc1)c1ccccc1 | · | · | · | – | · | –
CC(=O)c1sc(NC(=O)CCS(=O)(=O)c2ccccc2)nc1C | 57 | 58 | – | – | – | –
COC(=O)CCc1nc2c(C#N)c(-c3ccc(Cl)cc3)ccn2n1 | – | – | – | – | – | –
N#Cc1nc(-c2cccs2)oc1NCCN1CCOCC1 | – | – | – | – | – | –
Cc1ccc(C(=O)c2cn(CC(=O)Nc3ccc4c(c3)OCCO4)c3nc(C)ccc3c2=O)cc1 | · | · | · | · | · | –
O=C(NCc1ccco1)C(c1cccs1)N(Cc1ccccc1)C(=O)Cn1nnc2ccccc21 (stereo unspecified) | 30 | 49 | – | – | – | –
Oc1ccc(Cl)cc1C(C#Cc1ccccc1)N1CCOCC1 (stereo unspecified) | – | – | – | – | – | –
Cc1ccc(NC(=O)CN(C)S(=O)(=O)c2cccs2)c(Br)c1 | 36 | 84 | – | – | – | –
Fc1cccc(Cc2c(-c3ccco3)nc3c4ccccc4ccn23)c1 | · | · | · | – | · | –
O=C(Nc1cccnc1)c1cc(-c2ccccc2O)on1 | 48 | 77 | – | – | – | –
Cc1ccc(NC(=O)CN(C)S(=O)(=O)c2ccc3c(c2)CCC(=O)N3)c(C)c1 | · | · | · | · | · | –
CC(C)=CCC/C(C)=C/CO/N=C1/C[C@@H](O)[C@@H](O)[C@@H]2[C@@H]3C(=O)N([C@@H](C)c4ccccc4)C(=O)[C@H]3CC[C@@H]12 | · | · | –[12.9 µM] | · | · | ·
Cc1cc(Cl)c2oc(C(=O)N(C)C3CCOC3)c(C)c2c1 (stereo unspecified) | 35.9 | 54.5 | – | – | – | ?
Cn1c(=O)c2c(nc(SCC(=O)O)n2Cc2cc3c(cc2Cl)OCO3)n(C)c1=O | – | – | – | – | – | 25µM
COc1cccc(N2CCN(C(=O)Cn3c(-c4cccs4)cc4ccccc43)CC2)c1 | · | · | · | · | · | –
O=C(O)Cc1ccc(NC(=O)c2ccc(NC(=O)c3ccco3)cc2)cc1 | – | – | – | – | – | –
C=CC1=C2C=C(C3CC3)N(CCCOC(C)C)C=C2C(=O)C(C)(OC(=O)c2ccco2)C1=O (stereo unspecified) | · | · | ? | · | –[11.5 µM] | ·
Cn1c(COc2ccccc2O)[n+](C)c2ccccc21 | – | – | – | · | – | –
Cc1ccc(-n2nnc(-c3ccnc4ccccc34)n2)cc1 | 28.8 | 58.7 | – | – | – | –
SMILES | Cycloheximide cs | Shiga toxin inh | FBPA Giardia inh | RE007 growth inh | LmPK inh | TbPYK inhibitor
O=C(NCCc1ccccc1)c1ccc(Cl)c([N+](=O)[O-])c1 | 64.4 | 135.9 | – | – | – | –
CCOC(=O)Cc1nnc(NC(=O)CSc2nnc3c(n2)[nH]c2ccccc23)s1 | – | – | – | – | – | –
COc1ccc(NC(=O)CN2CCN(CC#N)CC2)cc1 | – | · | – | – | – | –
COc1ccc(-c2cc(C(=O)N3CCCC3)no2)cc1 | 25 | 74 | – | – | – | –
CCCc1nc2cc(CC(=O)OC)ccc2o1 | 21.7 | – | – | – | – | –
O=C1c2ccccc2C(c2nnnn2-c2ccc3c(c2)OCCO3)N1Cc1cccs1 (stereo unspecified) | · | · | · | – | · | –
CN(c1ccc(C(=O)NCCSCc2c(F)cccc2Cl)cc1)S(C)(=O)=O | – | – | – | – | – | –

Bioassay records: PubChem BioAssay, National Center for Advancing Translational Sciences (NCATS)
